This passage reports inhibition results from PubChem BioAssay.

Calls of active or inactive are those of the source. The rule behind the calls is not given here.

For orientation: inhibition means the percentage by which the read-out fell short of the control.

Sequence of Pantothenate synthetase (Mycobacterium tuberculosis (strain ATCC 25618 / H37Rv)) (P9WIL5 whole entry, looked up): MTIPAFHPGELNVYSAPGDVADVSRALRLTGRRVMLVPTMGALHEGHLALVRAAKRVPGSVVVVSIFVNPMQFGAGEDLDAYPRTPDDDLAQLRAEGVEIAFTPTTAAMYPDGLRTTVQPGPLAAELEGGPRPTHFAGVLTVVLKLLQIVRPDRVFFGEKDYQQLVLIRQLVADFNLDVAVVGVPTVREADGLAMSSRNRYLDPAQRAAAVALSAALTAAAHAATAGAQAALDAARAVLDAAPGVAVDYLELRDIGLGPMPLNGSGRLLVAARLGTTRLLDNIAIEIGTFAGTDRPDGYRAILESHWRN

The assay has as its target Pantothenate synthetase (Mycobacterium tuberculosis (strain ATCC 25618 / H37Rv)) (UniProt P9WIL5). In words: Recombinant Mtb pantothenate synthetase (PanC) inhibitors, coupled enzyme, confirmatory (AID 375).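 Note: 0% = full reaction with vehicle and 100% = no enzyme background.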 The settings on record: coupled enzyme assay; at 10 µM, active compounds read high.
As to `O=C(Nc1cccc(C(=O)N2CCOCC2)c1)c1cccnc1`, the inhibition is 0% (inactive). Turning to `O=C(NCc1ccc2c(c1)OCO2)c1ccccn1`, the inhibition was 6% (inactive). Next, `COCCNC(=O)c1c(N)n(CCC2=CCCCC2)c2nc3ccccc3nc12`: 0% (inactive). Next, `FC(F)(F)c1nnc2ccc(NCn3nnc4ccccc43)nn12`: 3% (inactive). As to `O=C(NCc1ccccc1)C1CCCN1S(=O)(=O)c1cccc2cccnc12` (stereo not given), the inhibition is 0% (inactive). Next, `CCC(C)NC(=O)C1(C)CCC(=O)N1Cc1ccccc1OC` (stereo not given): 10% (inactive). With `O=C(O)CC1SC(=Nc2cccc(C(F)(F)F)c2)NC1=O` (stereo not given) the figure was 0% (inactive).

For `CN(c1ccccc1C(=O)N1CCN(c2cccc(Cl)c2)CC1)S(C)(=O)=O`, the inhibition was 0% (inactive). With `CCOC(=O)c1[nH]c2ccc(Br)cc2c1NC(=O)CCN1CCC(C(=O)OCC)CC1` the figure was 0% (inactive); with `S=c1[nH]nc(Cc2ccccc2)n1Cc1ccco1`, 0% (inactive); with `CC(=O)N1CCN(S(=O)(=O)c2cccc(C(=O)Nc3ccc4c(c3)CCC4)c2)CC1`, 0% (inactive). For `COCCCNS(=O)(=O)c1ccc2c(c1)CCN2C(C)=O`, the inhibition is 0% (inactive). Next, `O=C(Nc1ccc(F)cc1)N(CCCN1CCOCC1)Cc1cc2cc3c(cc2[nH]c1=O)OCO3`: 6% (inactive); `COc1ccc(C(C)=O)c(OC(=O)c2ccc(OC)c(OC)c2)c1`: 0% (inactive); `C[C@H](CCC(=O)O)[C@H]1CC[C@H]2[C@@H]3C(=O)C[C@@H]4CC(=O)CC[C@]4(C)[C@H]3CC(=O)[C@]12C`: 2% (inactive). With `O=C1CCCC2=C1C(c1cccc(Br)c1)n1nc(-c3ccco3)nc1N2` (stereo not given) the figure was 0% (inactive); with `O=c1oc2c3c4c(cc2cc1-c1nc2ccccc2[nH]1)CCCN4CCC3`, 4% (inactive).

In the case of `CC(C)C1N=C2c3ccccc3N=C(SCC(=O)NCCc3ccc(S(N)(=O)=O)cc3)N2C1=O` (stereo not given), the inhibition is 0% (inactive).

With `CCN(CC)c1ccc(/C=N/n2nnnc2N)c(O)c1`, the inhibition is 6% (inactive). Next, `CCn1nnnc1NCc1cccn1C`: 5% (inactive); `COc1ccc(OC)c(NC(=O)C2CCN(c3cc(-c4ccccc4)nc4ncnn34)CC2)c1`: 2% (inactive).

Turning to `CN1CCN(CCCNC(=O)C2CC(=O)N(C3CCCCC3)C2)CC1` (stereo not given), the inhibition is 4% (inactive). With `CCCN1Cc2cccc(C(=O)NC3CCCC3)c2C1=O` the figure was 0% (inactive); with `CCCCCc1c(C)nc(N2CCc3ccccc32)[nH]c1=O`, 0% (inactive); with `Cc1ccc(-n2c3c(cc(C(=O)NC4CCSC4=O)c2=O)C(=O)CC(C)(C)C3)cc1` (stereo not given), 0% (inactive). Turning to `Cc1ccc(S(=O)(=O)Cc2ccc(C(=O)NCc3ccc4c(c3)OCO4)o2)cc1`, the inhibition was 0% (inactive). As to `C=CCN(C(=O)CNS(=O)(=O)c1ccccc1)C(C(=O)NCCOC)c1ccncc1` (stereo not given), the inhibition was 0% (inactive). With `COc1ccc(OC)c(S(=O)(=O)N2CCN(c3c(C)cccc3C)CC2)c1` the figure was 1% (inactive); with `CCOC(=O)CN1C2=NCCN2c2ccccc21`, 6% (inactive); with `O=C1c2ccccc2C(=O)N1CCCCN1CCN(CCCCN2C(=O)c3ccccc3C2=O)CC1`, 5% (inactive). Next, `Cc1cc(C)n(C(=O)C23CC4CC(CC(C4)C2)C3)n1`: 0% (inactive). With `Cc1ccccc1Cn1ccc(NC(=O)c2cnn3c(C(F)(F)F)cc(-c4ccco4)nc23)n1` the figure was 5% (inactive); with `CC(=O)[C@@]1(O)CC[C@H]2[C@@H]3C[C@H](C)C4=CC(=O)CC[C@]4(C)[C@H]3CC[C@@]21C`, 1% (inactive); with `COC(=O)c1cc(Oc2ccc(C(=O)OC)cc2N)cc(C(=O)OC)c1`, 0% (inactive). Regarding `Cc1cc(=O)n2[nH]c(-c3ccc(Cl)cc3)cc2n1`, the inhibition is 0% (inactive). Next, `CCN(CC)C(=O)COc1ccc2oc(C)c(C(=O)OC(C)C)c2c1`: 4% (inactive). Next, `Cn1c(NC(=O)c2cccc(Cn3cc(Cl)cn3)c2)nc2ccccc21`: 8% (inactive).

As to `O=C(COc1ccc2ccccc2c1)N1CCCC1`, the inhibition was 8% (inactive). Turning to `CCOC(=O)c1[nH]c(C)c(C(=O)Nc2ccccc2F)c1C`, the inhibition was 3% (inactive). With `CCC1(C(=O)OC)NC(c2cccc(F)c2)C2C(=O)N(C)C(=O)C21` (stereo not given) the figure was 3% (inactive).
